Laboratory results from PubChem BioAssay AID1851 (National Center for Advancing Translational Sciences (NCATS), 2009).
About 4,000 (25%) of roughly 16,000 compounds were called active. About 26% were inconclusive and are not listed. These entries were drawn from the full list. A number with no mark means an inactive call. The call rests on the fitted dose curve; in most records, active means well fitted curve in the direction sought with a large enough effect; inconclusive means small, poorly fitted or top-dose-only effect, or effect the other way; inactive means no such curve, though single readings can be large or run the other way.

Target: Cytochrome P450 2C9 (Homo sapiens) (UniProt P11712)
Sequence (P11712 whole entry, looked up): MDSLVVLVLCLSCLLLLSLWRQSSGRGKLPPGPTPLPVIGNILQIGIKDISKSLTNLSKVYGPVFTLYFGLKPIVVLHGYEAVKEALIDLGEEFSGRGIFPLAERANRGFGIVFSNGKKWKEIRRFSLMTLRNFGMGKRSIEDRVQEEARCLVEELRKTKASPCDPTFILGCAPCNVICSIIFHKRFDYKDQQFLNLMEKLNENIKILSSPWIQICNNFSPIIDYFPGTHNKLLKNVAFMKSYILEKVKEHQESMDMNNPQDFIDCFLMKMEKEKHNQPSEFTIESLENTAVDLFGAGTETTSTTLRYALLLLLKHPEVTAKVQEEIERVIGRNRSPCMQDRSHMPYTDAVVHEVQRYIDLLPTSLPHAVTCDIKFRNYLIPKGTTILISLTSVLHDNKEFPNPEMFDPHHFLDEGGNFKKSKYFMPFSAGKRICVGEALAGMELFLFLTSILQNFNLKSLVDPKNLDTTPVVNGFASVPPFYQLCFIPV
Assay: Cytochrome panel assay with activity outcomes
Details: recombinant CYP, pro-luciferin dealkylation, luminescence, p450-cyp2c9; series mostly up to 57.1 µM; activity, negative = inhibition: at the top concentration
On the % scale 0 is the no-effect control and ±100 the full control effect.

Row | Structure (SMILES) | activity, negative = inhibition | AC50
1 | COc1ccc(C2c3c(ncn(CCN4CCOCC4)c3=N)Oc3ccc4ccccc4c32)cc1OC (stereo unspecified) | – | 8.91 µM (active)
2 | CC(C)OC(=O)c1nnn(-c2nonc2N)c1CSc1ccccn1 | – | 1.58 µM (active)
3 | C[C@](O)(C(=O)Nc1ccc(S(=O)(=O)c2ccccc2)cc1)C(F)(F)F | -10.9% | –
4 | COc1ccc(-c2cc(C(F)(F)F)nc(NCc3cccnc3)n2)cc1 | – | 5.62 µM (active)
5 | COc1ccc(-c2nc3cnc(N4CCNCC4)nc3n(C)c2=O)cc1 | -21.4% | –
6 | CCN1C(=O)C=CC1=O | -9.22% | –
7 | C=C1C(=O)O[C@@H]2[C@H]3O[C@]3(C)CCC=C(C)CC[C@@H]12 | 12.2% | –
8 | CCCCCCN(CCCCCC)C(=O)Cc1c(-c2ccc(Cl)cc2)[nH]c2ccc(Cl)cc12 | -16.9% | –
9 | O=C(O)CC(c1cccc2ccccc12)n1cccc1 (stereo unspecified) | – | 8.91 µM (active)
10 | O=c1ccc(NS(=O)(=O)c2ccccc2)cn1Cc1ccc(Cl)c(Cl)c1 | – | 2.51 µM (active)
11 | COc1cccc(-c2ccc3ncnc(NC4CC4)c3c2)c1 | -17.4% [at 2.29 µM] | –
12 | CNC(=O)[C@H]1O[C@H](n2cnc3c(NCc4cccc(I)c4)ncnc32)[C@@H](O)[C@@H]1O | 26.3% | –
13 | C[C@@H]1O[C@H]2C3=C(C(=O)[C@H]4O[C@@H]4[C@H]3O)[C@@H]1[C@@H]1[C@@H](C)OC=C3[C@H](O)[C@H]4O[C@@H]4/C(=N\OCc4ccccc4)[C@]312 | -27.9% [at 11.4 µM] | –
14 | CN(C)c1ncnc2c1ncn2CCn1cnc2c(N(C)C)ncnc21 | -7.75% [at 11.4 µM] | –
15 | CCCC[C@@H]1C[C@H]1C(NC(=O)c1cccs1)c1ccc(Cl)cc1 (stereo partly specified) | – | 1 µM (active)
16 | OC[C@H]1NC[C@@H](O)[C@@H](O)[C@H]1O | -27% | –
17 | OC(COCC1COc2ccccc2O1)CN1CCc2ccccc2C1 (stereo unspecified) | -24.8% | –
18 | CCOc1ccc(N(C(C)C(=O)NC(C)CC)S(C)(=O)=O)cc1 (stereo unspecified) | – | 5.62 µM (active)
19 | C[C@H]1CN(CCO)CCN1c1ccccc1 | -1.76% [at 11.4 µM] | –
20 | O=C1[C@H]2CCn3c(=O)n(-c4ccccc4)c(=O)n3[C@H]2[C@H](O)[C@H]2O[C@@H]12 | -4.73% [at 11.4 µM] | –
21 | CCNc1ncc2nc(-c3ccc(OC)cc3)c(=O)n(Cc3cccc(OC)c3)c2n1 | -9.5% | –
22 | COC(=O)CSc1cc(C(F)(F)F)nc(-c2ccccn2)n1 | -26% | –
23 | O=C1c2ccccc2C(=O)N1CCCCN(C(=O)c1ccc([N+](=O)[O-])cc1)c1ccc(Cl)cc1 | – | 1.78 µM (active)

Row | Structure (SMILES) | activity, negative = inhibition | AC50
24 | COCCn1c(=O)c(CCc2ccccc2)nc2cnc(Oc3ccc(OC)cc3)nc21 | – | 10 µM (active)
25 | C#C[C@]1(O)CC[C@@H]2[C@H]3CCc4cc(OC)ccc4[C@@H]3CC[C@@]21C | -27.5% [at 25.6 µM] | –
26 | C=C[C@@]1(C)CC(=O)[C@@]2(O)[C@@]3(C)[C@@H](O)CCC(C)(C)[C@@H]3[C@H](OC(=O)CCN(C)C)[C@H](OC(C)=O)[C@@]2(C)O1 | – | 0.126 µM (active)
27 | Cc1cc(NC(=O)COC(=O)c2ccc(S(=O)(=O)N3CCCc4ccccc43)cc2)no1 | – | 3.55 µM (active)
28 | O=[N+]([O-])c1ccc(S(=O)(=O)Cc2ccccc2)c2nonc12 | – | 0.316 µM (active)
29 | CCCC(=O)Nc1c(C)n[nH]c1C | -15.9% | –
30 | CCCN1CNC(=S)N(c2cccc(C)c2C)C1 | 16.7% | –
31 | CS(=O)(=O)Nc1cccc(-c2ccc3ncnc(N4CCOCC4)c3c2)c1 | -1.72% [at 2.29 µM] | –
32 | O=C(c1[nH]o[n+](=O)c1C(=O)c1csc2ccccc12)c1csc2ccccc12 | – | 1.58 µM (active)
33 | COc1ccc(CCC(C)Nc2cccc(F)c2)cc1 (stereo unspecified) | – | 12.6 µM (active)
34 | CCOC(=O)CSc1nnc(Cc2cc(=O)[nH]c(=O)[nH]2)n1-c1cccc(OC)c1 | -0.051% | –
35 | COc1ccc(CN[C@H](C)C(=O)O)cc1 | 12.3% [at 11.4 µM] | –
36 | O=C1Oc2ccccc2C(=O)/C1=C\N1C(=O)N/C(=C\c2ccccc2O)C1=O | – | 1 µM (active)
37 | Cc1ccc(S(=O)(=O)O[C@H]2C[C@@H](C(C)(C)C)CC[C@@H]2c2ccccc2)cc1 | 5.88% [at 11.4 µM] | –
38 | N#CC1=C(N)OC2=C(CC/C2=C\c2ccccc2)C1c1ccccc1 (stereo unspecified) | – | 0.355 µM (active)
39 | CCC/C=C(\CCC)C(NS(C)(=O)=O)c1ccccc1 (stereo unspecified) | -21.6% | –
40 | N#C/C(=C\c1ccc(N2CCCC2)c([N+](=O)[O-])c1)c1nc2ccccc2[nH]1 | – | 2.51 µM (active)
41 | Cc1ccccc1-c1nccc(NCCN2CCOCC2)n1 | 15.8% [at 2.29 µM] | –
42 | COC(=O)N1CCC2(CCCN(Cc3nccs3)C2)CC1 | -13.7% | –
43 | O=C(Nc1cccc2nsnc12)c1ccc(-c2cccc(Cl)c2)o1 | -23.8% | –
44 | COc1ccc2nc3cc(Cl)ccc3c(Nc3ccc(O)c(CN4CCN(C)CC4)c3)c2c1 | -28.4% [at 11.4 µM] | –
45 | N=C(N)[C@H](N=Nc1ccccc1)C(N)=O | -7.82% [at 11.4 µM] | –
46 | CCN(CC)C(=O)N1CCN(C)CC1 | 14.3% [at 25.6 µM] | –
